Assay outcomes from PubChem BioAssay.
Shown are actives, neighbours in structure and some others; about 3.3% of the full set was active somewhere.
Jurkat NFkB inh: inhibitors of the PMA/ionomycin-induced NF-kB reporter in Jurkat cells. inhibition, % at 4 µM. 330,000 compounds, 0.53% hits. PMA/ionomycin-induced NF-kB luciferase reporter, luminescence. AID 435003; in the data active = inhibition above about 50%
697 NFkB inh: lowers PMA/ionomycin-induced NF-kB signal in 697 B cells | 697 B-cell NF-kB luciferase reporter, 16 h | inhibition, % at 4 µM | 330,000 compounds, 0.33% hits | AID 435022; in the data active = inhibition above about 35%
SMARCA2 activ: SMARCA2 function activation, primary screen. MG213 cells, MMTV-luciferase reporter, dexamethasone, overnight. activation, % at 9.1 µM. 370,000 compounds, 1% hits. AID 652017; in the data active = activation above about 7.8%;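 also: 0% = vehicle wells and 100% = reference activator wells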
Gli-Sufu block: antagonists of Gli-Sufu signaling; Sufu-KO-LIGHT fibroblasts, Gli luciferase reporter luminescence; inhibition, % at 5 µM; 340,000 compounds, 0.74% hits; AID 588413;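 active = inhibition above about 55%, limit read from the data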;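 also: 0% = DMSO-treated cells and 100% = wells with medium but no cells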
esBAF inh: blocks esBAF chromatin remodeling in mouse ES cells; Bmi1-luciferase knock-in reporter, 24 h; 100% = twice the neutral-well signal; reporter increase, % at 12.5 µM; 350,000 compounds, 2% hits; in the data active = activation above about 40%; inconclusive = no clear call, values can overlap the other calls;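 also: 0% = median of the plate's neutral control wells and 100% = double that signal; a rise in the Bmi1 reporter signal indicates esBAF inhibition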
Starred values were filed as active, the others as inactive; ? = inconclusive; nt = no result shown.

SMILES | Jurkat NFkB inh | 697 NFkB inh | SMARCA2 activ | Gli-Sufu block | esBAF inh
COc1ccccc1S(=O)(=O)N[C@@H]1CC[C@H](CCNC(=O)C2CCOCC2)O[C@@H]1CO | nt | nt | nt | nt | 0.3
Cc1cc(N)n2ncc(-c3cccc(Br)c3)c2n1 | -81.8 | -74.2 | 4.3 | -77.0 | 66.0*
O=C1c2ccccc2-n2c1nc1ccccc1c2=O | 14.7 | -28.6 | 2.7 | -7.5 | 44.5*
COc1ccc(NC(=O)c2cc(CC(C)C)on2)cc1OC | -34.8 | -2.9 | -0.7 | -3.6 | 50.4*
CCOc1ccc(CCNC(=O)c2ccc3nc(CC)c(CC)nc3c2)cc1 | 4.9 | 13.7 | -1.8 | -14.4 | 7.0
CCN(CC)C(=O)c1cc(-c2ccc(Br)cc2)on1 | -97.9 | -69.5 | 4.1 | -73.9 | 75.1*
O=C(O)c1ccc(/C=N/Nc2cccc(C(F)(F)F)c2)cc1 | -29.4 | -163.0 | 7.6 | -33.5 | 87.7*
COc1ccc(NC(=O)N(C)C[C@@H]2Oc3c(NC(=O)Nc4ccccc4)cccc3C(=O)N([C@@H](C)CO)C[C@@H]2C)cc1 | nt | nt | nt | nt | -0.1
CCOC(=O)c1ccc(NC(=O)Nc2ccccn2)cc1 | -121.3 | -83.2 | 3.0 | -55.9 | 58.8*
COc1ccccc1NC(=O)C(=O)c1cn(CC(=O)N2CCCC2)c2ccccc12 | -40.8 | -66.8 | 3.2 | -56.9 | 71.9*
Cc1ccc(S(=O)(=O)Nc2cccc3c2O[C@H](CN(C)C(=O)Nc2ccc4c(c2)OCO4)[C@H](C)CN([C@H](C)CO)C3=O)cc1 | nt | nt | nt | nt | 72.2*
O=C(Nc1nnc(Cc2ccccc2F)s1)Nc1ccccc1F | -38.5 | -15.5 | 0.8 | -26.4 | 43.6*
C[C@@H]1CN([C@@H](C)CO)C(=O)CCCn2cc(nn2)CO[C@@H]1CN(C)Cc1ccc2cccnc2c1 | nt | nt | nt | nt | -4.4
Cc1cc(C)n2nc(-c3ccc(Cl)cc3)cc2n1 | -131.5 | -138.1 | 5.7 | -34.5 | 19.9
NNC(=O)c1[nH]c2ccc(Br)cc2c1-c1ccccc1 | 20.0 | 28.5 | 0.2 | -1.1 | nt
Cn1c(=O)oc2cc(S(=O)(=O)Nc3ccc4c(c3)OCO4)ccc21 | -2.0 | 2.2 | 3.1 | 4.3 | 45.3*
CC(=NNC(=S)N(Cc1ccccn1)Cc1ccccn1)c1cnccn1 | nt | nt | -4.1 | 89.8* | nt
c1cncc(-c2nc(-c3ccco3)cs2)c1 | 5.0 | 17.1 | 1.7 | 9.0 | 0.2
COc1ccccc1-c1noc(-c2ccncc2)n1 | -23.3 | -17.6 | 1.2 | -15.9 | 45.8*
COc1ccc(CN(C)C[C@H]2Oc3ccc(NC(=O)Nc4ccc(C(F)(F)F)cc4)cc3CC(=O)N([C@@H](C)CO)C[C@H]2C)cc1 | nt | nt | nt | nt | -3.7
O=C1C(C=NCCCN2CCOCC2)=C(O)c2ccccc21 | -11.2 | 1.4 | 0.8 | -1.9 | 10.2
Cc1nc(-c2ccc(Cl)cc2)sc1C1(C)CC(c2cccc(F)c2)=NO1 (stereo not drawn) | -15.5 | -6.8 | 1.6 | -27.5 | 46.3*
COc1ccc(NC(=S)Nc2ccccn2)c(OC)c1 | -50.7 | -58.9 | -2.6 | -66.3 | 69.1*
CCCCCc1ccc(-c2cn(Cc3ccc(C)cc3)nn2)cc1 | -6.9 | -21.2 | 4.5 | -22.6 | 18.4
COc1ccc(-c2nnn(CC(=O)N3CCOCC3)n2)cc1 | 10.4 | 23.1 | nt | 0.7 | -1.0
SMILES | Jurkat NFkB inh | 697 NFkB inh | SMARCA2 activ | Gli-Sufu block | esBAF inh
COc1ccc(N2CCN(C(=O)Nc3ccc(S(=O)(=O)N(C)C)cc3)CC2)cc1 | -7.1 | 1.0 | -2.3 | -0.2 | -5.4
Cc1cc(C(C)C)n2c(nc3ccccc32)c1C#N | -2.3 | -18.9 | nt | nt | nt
CCCNC(=O)OCCC12CC3CC(CC(C3)C1)C2 | -12.7 | -58.6 | -2.2 | -33.5 | 55.6*
Cc1occc1C(=O)NCCc1cccc(Cl)c1 | -30.6 | -41.2 | -0.2 | -38.5 | 52.0*
CCCCSc1ncnc2c1ncn2C1CCCCO1 (stereo not drawn) | nt | nt | 1.2 | -81.3 | 15.8
Cc1ccc(-c2cc(N)n(-c3ccc(F)cc3)n2)cc1 | -69.0 | -97.0 | -0.3 | -51.8 | nt
O=c1oc(-c2cc3ccccc3o2)nc2sc3c(c12)CCCC3 | -5.7 | -82.4 | 0.9 | -45.0 | 53.4*
CCCN(C)C[C@H]1Oc2cc(C#Cc3ccc(F)cc3)ccc2S(=O)(=O)N([C@@H](C)CO)C[C@H]1C | nt | nt | nt | nt | -3.9
Cc1ccc(NC(=O)N2CCCCCC2)cc1C | -59.8 | -26.2 | 3.8 | -54.7 | 51.6*
COc1cccc(N(C(=O)Cc2cccs2)C(C(=O)NC2CCCC2)c2ccncc2)c1 (stereo not drawn) | -10.9 | 11.4 | -0.9 | 10.6 | 51.6*
COc1ccc(-c2nc(-c3cccs3)no2)cc1 | -103.1 | -223.5 | -4.3 | -97.9 | nt
O=C(Cn1nnc(-c2ccc(OCc3ccccc3F)cc2)n1)N1CCOCC1 | -17.9 | -6.5 | 1.3 | -43.2 | 41.0*
CC(=O)Nc1cccc(NC(=O)C(=O)c2cn(CC(=O)N3CCCC3)c3ccccc23)c1 | nt | nt | -2.9 | nt | 47.2*
CSCCC(NC(N)=O)C(=O)Nc1cccc(S(=O)(=O)N2CCOCC2)c1 (stereo not drawn) | -6.4 | -5.9 | -3.5 | -6.6 | nt
O=C(Nc1ccccc1)OCCc1ccccn1 | nt | nt | 6.9 | -67.6 | 80.1*
COc1ccc(-c2ccc3c(c2)[C@@H]2[C@@H](CCN2C(=O)Cc2ccccc2)[C@@H](CO)N3C)cc1 | nt | nt | nt | nt | 14.9
Cn1cnc(CCNC(=O)C[C@@H]2CC[C@H]3[C@@H](COC[C@H](O)CN3C(=O)Nc3ccccc3)O2)c1 | nt | nt | nt | nt | -3.7
Cc1ccc(C(=O)N/N=C\C=C\c2ccccc2[N+](=O)[O-])cn1 | 1.3 | -1.6 | -0.6 | 14.4 | nt
COC(=O)c1cccc(CN2C(=O)C(C)Sc3ccc(C(C)=O)cc32)c1 (stereo not drawn) | nt | nt | 1.3 | nt | 45.7*
COc1ccc(C(=O)Cc2cc(OC)c(OC)cc2[N+](=O)[O-])c(OC)c1 | -4.3 | -19.4 | -0.4 | -19.8 | 51.5*
C[C@H](CO)N1C[C@H](C)[C@H](CN(C)Cc2cccc(C(=O)O)c2)Oc2ncc(C#C[C@@H](C)O)cc2C1=O | nt | nt | nt | nt | -3.8
Cc1cc(Cl)c2oc(C(=O)N3CCN(C(=O)c4ccco4)CC3)c(C)c2c1 | -41.8 | -100.7 | 3.6 | -9.5 | 52.1*
O=C(C[C@@H]1C=C[C@H](NC(=O)Nc2cccc(F)c2)[C@@H](CO)O1)NCC1CC1 | nt | nt | nt | nt | 1.9
FC(F)(F)c1ccc(-c2nc3ccccc3s2)cc1 | nt | nt | -4.4 | nt | 16.4
CO[C@H]1CN(C)C(=O)c2ccc(NC(=O)C3CCOCC3)cc2OC[C@H](C)N(C(=O)c2ccccc2)C[C@H]1C | nt | nt | nt | nt | 0.8
CO[C@@H]1CN(C)C(=O)c2ccc(NS(C)(=O)=O)cc2OC[C@@H](C)N(C(=O)C2CC2)C[C@H]1C | nt | nt | nt | nt | -1.5
CCN(CC)CCNC(=O)c1ccc2c(=O)n(C3CCCC3)c(=S)[nH]c2c1 | -30.0 | -60.7 | -1.1 | 70.7* | 4.9
COc1ccc(C(CC(=O)c2ccc(C)cc2)Sc2ccccc2N)cc1 (stereo not drawn) | nt | nt | 3.9 | nt | 59.7*
